The results in this text go back to ChEMBL document CHEMBL3988442, “University of Dundee, Small-Polar-MMV Screening Library” (2021).

What all share (parameters): scale not given: direction of the effect not stated beside the values
For assay [1], the target named is Protein translocase subunit SecA (Escherichia coli (strain K12)) (UniProt P10408). Description: Assay to Identify E. coli SecA ATPase Inhibitors. In kind it is functional. The note with it: 30 µM.
Assay [2] has as its target T1, Ubiquitin-activating enzyme e1, putative (Leishmania donovani (strain BPK282A1)) (UniProt E9BSI1).
T1 sequence (whole entry): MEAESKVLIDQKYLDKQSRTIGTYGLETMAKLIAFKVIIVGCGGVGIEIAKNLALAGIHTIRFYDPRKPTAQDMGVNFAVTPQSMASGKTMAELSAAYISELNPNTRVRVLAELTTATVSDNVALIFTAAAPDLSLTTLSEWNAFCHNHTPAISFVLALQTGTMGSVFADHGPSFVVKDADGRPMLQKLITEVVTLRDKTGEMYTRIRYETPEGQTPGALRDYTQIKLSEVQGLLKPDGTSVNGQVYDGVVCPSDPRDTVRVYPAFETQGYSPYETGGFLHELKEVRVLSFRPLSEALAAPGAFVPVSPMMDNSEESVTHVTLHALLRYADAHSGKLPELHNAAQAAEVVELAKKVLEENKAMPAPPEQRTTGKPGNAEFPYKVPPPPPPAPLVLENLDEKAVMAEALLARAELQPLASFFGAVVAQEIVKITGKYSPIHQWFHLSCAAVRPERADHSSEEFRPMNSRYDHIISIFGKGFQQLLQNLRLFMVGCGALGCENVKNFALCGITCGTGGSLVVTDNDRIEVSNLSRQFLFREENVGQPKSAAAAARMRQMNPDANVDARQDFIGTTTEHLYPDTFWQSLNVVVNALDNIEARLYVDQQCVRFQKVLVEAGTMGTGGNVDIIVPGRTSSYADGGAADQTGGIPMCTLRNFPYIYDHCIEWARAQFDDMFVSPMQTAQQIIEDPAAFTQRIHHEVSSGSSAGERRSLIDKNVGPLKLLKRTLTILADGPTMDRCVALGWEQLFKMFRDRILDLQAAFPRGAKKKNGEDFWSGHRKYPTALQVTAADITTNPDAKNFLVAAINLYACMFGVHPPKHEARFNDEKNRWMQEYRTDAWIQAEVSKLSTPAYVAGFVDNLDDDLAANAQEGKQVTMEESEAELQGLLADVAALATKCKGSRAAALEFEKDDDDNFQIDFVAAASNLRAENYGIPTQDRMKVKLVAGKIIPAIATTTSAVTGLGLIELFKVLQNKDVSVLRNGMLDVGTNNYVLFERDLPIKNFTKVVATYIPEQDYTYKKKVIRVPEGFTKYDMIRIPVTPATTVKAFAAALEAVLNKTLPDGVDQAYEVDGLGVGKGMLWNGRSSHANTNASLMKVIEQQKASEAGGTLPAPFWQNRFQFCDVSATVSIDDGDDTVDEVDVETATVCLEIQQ
Nature of the assay: Leishmania donovani Ubiquitin Activating Enzyme (LdE1). In kind it is functional. The note with it: 30 µM.

Assay [3] addresses AMP-activated protein kinase, AMPK (Homo sapiens) (UniProt P54646+O43741+P54619+Q9UGJ0+Q9Y478+Q13131+Q9UGI9). Description: AMP-dependent Kinase enzyme assay. An in vitro enzyme assay that detects ADP turnover that is directly proportional to AMPK activity. This uses naive AMPK that is activated during the assay with MK-8722. In kind it is functional. The note with it: 30 µM.
The target in assay [4] is Sialic acid-binding Ig-like lectin 9 (Homo sapiens) (UniProt Q9Y336). Nature of the assay: Hs-Siglec9 ALPHAscreen SOP 20170721. The note with it: 10 µM. In general terms: In Alpha technology, singlet oxygen from a donor bead excites a nearby acceptor bead.
Chain of Sialic acid-binding Ig-like lectin 9 (Homo sapiens) (Q9Y336 whole entry): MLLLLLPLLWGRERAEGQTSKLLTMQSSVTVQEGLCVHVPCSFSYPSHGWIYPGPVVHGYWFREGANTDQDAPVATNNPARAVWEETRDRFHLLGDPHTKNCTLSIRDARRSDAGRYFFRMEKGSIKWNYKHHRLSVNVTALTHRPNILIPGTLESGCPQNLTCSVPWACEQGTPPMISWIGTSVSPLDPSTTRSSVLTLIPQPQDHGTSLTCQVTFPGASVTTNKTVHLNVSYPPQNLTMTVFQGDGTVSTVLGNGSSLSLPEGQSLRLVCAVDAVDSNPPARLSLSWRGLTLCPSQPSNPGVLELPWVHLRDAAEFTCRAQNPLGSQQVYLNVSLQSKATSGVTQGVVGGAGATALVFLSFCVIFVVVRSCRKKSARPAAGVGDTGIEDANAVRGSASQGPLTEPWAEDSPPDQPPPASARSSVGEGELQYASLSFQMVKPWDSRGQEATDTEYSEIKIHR
For a further assay, the system named is Trypanosoma cruzi. Description: Trypanosoma cruzi phosphomannomutase and mannose-1-phosphate guanylyltransferase assay. In kind it is functional. The note with it: 10 µM.
Assay [5] concerns the target T2, Arginase-2, mitochondrial (Homo sapiens) (UniProt P78540).
T2 sequence (whole entry): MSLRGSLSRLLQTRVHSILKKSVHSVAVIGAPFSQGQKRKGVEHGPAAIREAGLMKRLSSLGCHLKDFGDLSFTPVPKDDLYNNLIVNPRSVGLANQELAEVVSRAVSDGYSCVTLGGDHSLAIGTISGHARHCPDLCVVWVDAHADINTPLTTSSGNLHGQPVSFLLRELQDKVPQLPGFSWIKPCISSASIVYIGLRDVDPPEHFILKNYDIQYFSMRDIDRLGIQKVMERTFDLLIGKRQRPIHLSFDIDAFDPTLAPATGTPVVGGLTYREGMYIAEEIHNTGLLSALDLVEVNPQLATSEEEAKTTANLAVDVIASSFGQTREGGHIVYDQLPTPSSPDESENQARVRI
Description: in vitro enzyme assay to detect the production of urea directly proportional to the activity of Arginase II. Note: in the data most compounds retested in dose-response had high values. The format is functional. The note with it: 33.3 µM.

The target in assay [6] is T3, Proteasome subunit beta (Trypanosoma cruzi) (UniProt O96673).
T3 sequence (whole entry): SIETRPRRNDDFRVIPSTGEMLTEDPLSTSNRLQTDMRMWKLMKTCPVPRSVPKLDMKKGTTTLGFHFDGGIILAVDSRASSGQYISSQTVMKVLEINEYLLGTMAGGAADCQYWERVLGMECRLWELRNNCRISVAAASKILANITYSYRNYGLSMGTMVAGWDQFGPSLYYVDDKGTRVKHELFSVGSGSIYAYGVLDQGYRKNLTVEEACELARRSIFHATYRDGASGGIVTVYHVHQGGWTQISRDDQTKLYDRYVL
Description: Trypanosoma cruzi proteasome chymotrypsin-like activity (TcProtChymo) assay. Note: in the data most compounds retested in dose-response had high values. The format is functional. The note with it: 9.37 µM.

The species named for the next assay is Homo sapiens. Nature of the assay: To identify inhibition of the IFN signalling (Jak-Stat) pathway via expression of an eGFP reporter gene under the control of an IFN-stimulated response element (ISRE) containing MxA promoter. In kind it is functional. The note with it: 30 µM. (In a reporter assay the amount or activity of a reporter protein is the signal.)

Assay [7] has as its target T4, Tyrosyl-tRNA synthetase, putative (Trypanosoma cruzi (strain CL Brener)) (UniProt Q4DSP6).
T4 sequence (whole entry): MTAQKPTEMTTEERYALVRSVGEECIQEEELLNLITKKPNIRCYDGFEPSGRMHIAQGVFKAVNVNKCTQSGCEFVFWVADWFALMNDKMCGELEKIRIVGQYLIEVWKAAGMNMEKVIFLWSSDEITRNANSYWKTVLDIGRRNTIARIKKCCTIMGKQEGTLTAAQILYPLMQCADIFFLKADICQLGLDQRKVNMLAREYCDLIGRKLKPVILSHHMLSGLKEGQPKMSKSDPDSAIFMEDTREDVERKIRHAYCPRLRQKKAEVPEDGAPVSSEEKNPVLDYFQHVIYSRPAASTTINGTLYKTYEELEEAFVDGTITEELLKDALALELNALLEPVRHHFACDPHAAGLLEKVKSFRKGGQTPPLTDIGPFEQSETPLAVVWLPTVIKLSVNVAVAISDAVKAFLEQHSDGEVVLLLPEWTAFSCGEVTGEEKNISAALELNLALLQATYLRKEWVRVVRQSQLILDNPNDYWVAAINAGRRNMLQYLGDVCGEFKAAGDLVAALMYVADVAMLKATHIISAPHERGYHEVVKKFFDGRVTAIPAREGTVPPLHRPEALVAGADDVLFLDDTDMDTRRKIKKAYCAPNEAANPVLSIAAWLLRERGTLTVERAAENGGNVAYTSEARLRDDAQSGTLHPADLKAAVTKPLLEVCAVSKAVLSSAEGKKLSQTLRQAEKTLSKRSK
Description: Trypanosoma cruzi tyrosyl tRNA synthetase (TcYRS) _High Tyrosine SOP. Note: in the data most compounds retested in dose-response had high values. In kind it is functional. The note with it: 30 µM.

Assay [8] concerns the target T4, Tyrosyl-tRNA synthetase, putative (Trypanosoma cruzi (strain CL Brener)). Nature of the assay: Trypanosoma cruzi tyrosyl tRNA synthetase (TcYRS) SOP. The format is functional. The note with it: 30 µM.
The target of assay [9] is Chromo domain-containing protein 1 (Saccharomyces cerevisiae (strain ATCC 204508 / S288c) (Baker's yeast)) (UniProt P32657). Nature of the assay: ScCHD-1 Enzyme Inhibition Assay. Note: in the data most compounds retested in dose-response had high values. The format is functional. The note with it: 30 µM.
Chain of Chromo domain-containing protein 1 (Saccharomyces cerevisiae (strain ATCC 204508 / S288c) (Baker's yeast)) (P32657 whole entry, the tested form may be a part): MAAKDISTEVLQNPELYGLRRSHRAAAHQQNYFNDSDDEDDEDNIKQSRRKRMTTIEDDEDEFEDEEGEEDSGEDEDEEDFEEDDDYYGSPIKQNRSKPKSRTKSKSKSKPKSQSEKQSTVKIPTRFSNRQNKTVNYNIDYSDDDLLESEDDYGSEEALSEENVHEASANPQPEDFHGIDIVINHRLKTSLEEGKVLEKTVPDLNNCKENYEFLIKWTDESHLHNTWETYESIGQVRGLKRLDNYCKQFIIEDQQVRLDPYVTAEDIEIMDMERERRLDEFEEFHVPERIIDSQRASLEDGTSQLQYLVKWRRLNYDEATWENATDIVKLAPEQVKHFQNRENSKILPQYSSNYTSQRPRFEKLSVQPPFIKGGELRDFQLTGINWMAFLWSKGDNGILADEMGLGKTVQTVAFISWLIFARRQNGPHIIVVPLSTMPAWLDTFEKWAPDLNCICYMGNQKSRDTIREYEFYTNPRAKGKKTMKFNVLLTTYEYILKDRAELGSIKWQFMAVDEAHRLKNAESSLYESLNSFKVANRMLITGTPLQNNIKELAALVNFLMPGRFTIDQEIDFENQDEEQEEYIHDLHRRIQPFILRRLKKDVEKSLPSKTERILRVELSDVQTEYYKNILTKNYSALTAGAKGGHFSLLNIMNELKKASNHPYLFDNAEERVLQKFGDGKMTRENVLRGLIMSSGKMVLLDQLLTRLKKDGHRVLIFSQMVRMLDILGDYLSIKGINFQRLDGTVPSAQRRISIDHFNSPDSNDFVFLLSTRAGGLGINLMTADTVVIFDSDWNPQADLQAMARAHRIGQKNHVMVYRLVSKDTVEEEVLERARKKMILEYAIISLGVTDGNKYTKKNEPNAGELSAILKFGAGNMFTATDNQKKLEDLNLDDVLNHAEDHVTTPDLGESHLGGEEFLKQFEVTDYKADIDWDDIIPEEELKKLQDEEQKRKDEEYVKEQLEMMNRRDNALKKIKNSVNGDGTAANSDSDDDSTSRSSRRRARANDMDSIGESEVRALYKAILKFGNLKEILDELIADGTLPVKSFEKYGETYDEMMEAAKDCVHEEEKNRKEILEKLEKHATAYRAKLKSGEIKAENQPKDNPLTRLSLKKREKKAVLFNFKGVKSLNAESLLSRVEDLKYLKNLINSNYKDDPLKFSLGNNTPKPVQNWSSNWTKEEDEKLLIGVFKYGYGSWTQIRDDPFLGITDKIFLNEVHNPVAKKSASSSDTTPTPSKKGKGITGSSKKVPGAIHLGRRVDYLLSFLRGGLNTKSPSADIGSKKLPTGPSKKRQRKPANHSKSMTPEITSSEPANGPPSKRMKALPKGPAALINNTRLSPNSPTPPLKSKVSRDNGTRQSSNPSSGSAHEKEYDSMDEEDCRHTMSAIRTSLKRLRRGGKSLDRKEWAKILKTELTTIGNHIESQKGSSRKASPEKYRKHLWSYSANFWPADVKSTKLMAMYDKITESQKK

For some assays here: Measured potencies and affinities stand elsewhere.

Chain of Protein translocase subunit SecA (Escherichia coli (strain K12)) (P10408 whole entry): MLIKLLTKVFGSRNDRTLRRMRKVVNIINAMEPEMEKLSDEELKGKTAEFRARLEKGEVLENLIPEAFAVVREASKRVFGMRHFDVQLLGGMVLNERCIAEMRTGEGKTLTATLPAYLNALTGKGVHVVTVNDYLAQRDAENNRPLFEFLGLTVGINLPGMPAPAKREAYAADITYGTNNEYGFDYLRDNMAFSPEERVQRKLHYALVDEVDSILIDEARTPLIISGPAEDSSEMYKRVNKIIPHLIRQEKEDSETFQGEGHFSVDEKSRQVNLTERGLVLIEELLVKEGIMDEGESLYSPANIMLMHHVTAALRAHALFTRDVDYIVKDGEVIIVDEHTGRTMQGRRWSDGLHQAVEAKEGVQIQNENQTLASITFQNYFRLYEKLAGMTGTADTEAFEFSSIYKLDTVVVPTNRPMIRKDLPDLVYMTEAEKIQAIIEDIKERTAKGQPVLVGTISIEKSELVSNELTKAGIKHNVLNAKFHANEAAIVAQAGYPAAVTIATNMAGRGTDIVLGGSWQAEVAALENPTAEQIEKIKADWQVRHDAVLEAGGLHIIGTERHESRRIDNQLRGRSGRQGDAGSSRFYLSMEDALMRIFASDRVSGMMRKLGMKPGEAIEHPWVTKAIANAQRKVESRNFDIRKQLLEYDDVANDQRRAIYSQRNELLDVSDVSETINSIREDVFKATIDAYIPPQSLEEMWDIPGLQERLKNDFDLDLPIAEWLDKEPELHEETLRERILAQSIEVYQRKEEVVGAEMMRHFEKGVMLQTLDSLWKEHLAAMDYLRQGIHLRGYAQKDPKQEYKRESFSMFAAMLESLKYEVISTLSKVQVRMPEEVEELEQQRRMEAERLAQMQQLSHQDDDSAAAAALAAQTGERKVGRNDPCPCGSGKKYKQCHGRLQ

Regarding `CCCS(=O)(=O)NC(C)C(=O)NCc1ccc(N2CCCC2)nc1` (stereo not given), the Percent Effect is -3.52% in [1]; 16.2% in assay [2]; -27.4% in [3]; -2.65% in [4]; -0.66% in the assay with Trypanosoma cruzi; -4.01% in assay [5]. Further, the Percent Effect in [6] is 12.8%; in the assay listed under Homo sapiens, 5.44%; in assay [7] it was 13.3%; in assay [8], 13.6%; in assay [9] it was -7.91%.
Take `O=C(c1ccc(Br)o1)N1CCN(Cc2ccc(OC(F)(F)F)cc2)CC1`: the Percent Effect in assay [1] was -1.82%; in assay [2] it was 5.48%; in [3], 27.2%; in assay [4], -16.1%; in the assay with Trypanosoma cruzi, -1.96%; in assay [5], -0.455%. Besides, the Percent Effect in [6] is 8.87%; in the assay filed under Homo sapiens, 37.2%; in assay [7] it was 2.15%; in [8], 7.5%; in assay [9], -3.29%.
As to `Cc1ccc(S(=O)(=O)NC(=O)c2cccc3c2OCCO3)c(C)c1`, the Percent Effect was -2.98% in assay [1]; -5.48% in assay [2]; 7.47% in [3]; -1.04% in [4]; -3.33% in the assay on Trypanosoma cruzi; 4.54% in assay [5]. Also, the Percent Effect in assay [6] is 9.94%; in the assay filed under Homo sapiens it was 5.47%; in assay [7] it was -10.8%; in assay [8] it was -12.5%; in assay [9] it was -2.7%.
On to `Cc1cc(C)n(-c2cc(N3CCN(C(=O)C(C)(C)C)CC3)nc(C)n2)n1`, for which the Percent Effect in assay [1] is -2.73%; in assay [2], 5.33%; in assay [3] it was -1.22%; in [4] it was 6.39%; with Trypanosoma cruzi, 2.04%; in assay [5], 14.1%. Further, the Percent Effect was 3.31% in assay [6]; 26.8% in the assay filed under Homo sapiens; 0.546% in assay [7]; 3.7% in assay [8]; -5.38% in assay [9].
In the case of `COCCNC(=O)c1cc2c(s1)CCN2C(=O)c1ccccc1`, the Percent Effect in [1] was -6.01%; in [2] it was 10.7%; in assay [3] it was -16.6%; in [4] it was 4.96%; with Trypanosoma cruzi, 1.35%; in assay [5] it was -53.9%. Further, the Percent Effect in [6] is 9.74%; in the assay listed under Homo sapiens it was -0.33%; in [7] it was 6.25%; in [8] it was 15%; in [9], 6.46%.
For the compound `CCn1c(C(=O)N2CCN(C(=O)COC)CC2)cc2ccccc21`, the Percent Effect was -10.4% in assay [1]; 13% in [2]; -4.96% in assay [3]; 23.8% in assay [4]; 11.4% with Trypanosoma cruzi; 2.49% in assay [5]. In addition, the Percent Effect in [6] was -0.169%; in the assay filed under Homo sapiens, 10.3%; in assay [7], 7.77%; in assay [8], 21.9%; in assay [9], -12.3%.
In the case of `CCc1cnc(N)nc1NCCN1CCCCC1`, the Percent Effect in assay [1] was -4.23%; in [2], 13%; in assay [3], 1.45%; in assay [4] it was 11.9%; with Trypanosoma cruzi it was 6.59%; in [5], 2.76%. In addition, the Percent Effect in assay [6] is 7.16%; in the assay filed under Homo sapiens, 4.63%; in assay [7] it was 7.53%; in assay [8], 16.1%; in [9], -7.73%.
Take `O=C(NCC1CC1)C1CSCN1S(=O)(=O)c1cccc(F)c1` (stereo not given): the Percent Effect is -1.87% in [1]; 8.22% in assay [2]; -0.192% in assay [3]; -1.84% in assay [4]; 2.94% in the assay with Trypanosoma cruzi; -0.455% in assay [5]. The Percent Effect was 25% in [6]; -0.563% in the assay filed under Homo sapiens; 4.3% in assay [7]; 12.5% in assay [8]; -3.76% in assay [9].
As for `Cc1nc(CN(C)C(=O)Nc2cnn(CC3CCCO3)c2)cs1` (stereo not given), the Percent Effect was -3.47% in assay [1]; -5.41% in assay [2]; -27.6% in assay [3]; 1.65% in assay [4]; -0.965% with Trypanosoma cruzi; 0.952% in assay [5]. Also, the Percent Effect was 5.86% in [6]; 15% in the assay filed under Homo sapiens; -6.88% in [7]; -9.76% in assay [8]; 0.495% in [9].
For the compound `O=C1CCC2(CCCN(C(=O)c3cscn3)C2)CN1CCc1c[nH]cn1` (stereo not given), the Percent Effect in assay [1] is -3.15%; in assay [2], 7.79%; in assay [3], -3.24%; in assay [4], 13.5%; in the assay on Trypanosoma cruzi, 6.98%; in assay [5] it was -9.65%. In addition, the Percent Effect in [6] is 15.1%; in the assay listed under Homo sapiens it was -31.6%; in assay [7], 5.38%; in assay [8], 13.6%; in assay [9], -5.62%.
